According to PubChem BioAssay (EPA / NIEHS):
Active and inactive are the calls of the source. How the source made its calls: active means hit-call score of the fitted dose curve at least 0.9, where 1 is the maximum; inactive means score below 0.9.

These compounds were tested on sulfotransferase 2A1 (SULT2A1), SULT2A1 (gene 6822) (assay: LTEA_HepaRG_SULT2A1: Life Technologies and Expression Analysis (LTEA) Assay for sulfotransferase 2A1 (SULT2A1) using HepaRG (AID 2283531)). Conditions: mRNA level, 48 h; actives raise or lower the signal.
Protocol: LTEA_HepaRG is a cell based, multiplexed-readout assay that uses HepaRG, a human liver cell line, with measurements taken at 48 hours after chemical dosing on a 96-well plate.LTEA_HepaRG_SULT2A1 is one of 102 assay component(s) measured in the LTEA HepaRG cell culture assay. It is a marker of NR mediated transport.Data from the assay component LTEA_HepaRG_SULT2A1 was analyzed into 1 endpoint. This assay endpoint, LTEA_HepaRG_SULT2A1, was analyzed with bidirectional fitting relative to DMSO as the negative control and baseline of activity. Using a type of inducible reporter, measures of mRNA induction for gain or loss-of-signal activity can be used to understand regulation of transcription factor activity. To generalize the intended target to other relatable targets, this assay endpoint is annotated to the transferase intended target family, where the subfamily is sulfotransferase.
A total of 1060 chemcials from the ToxCast library were tested in eight-point concentration-response experiments. Cell culture and cytotoxicity assays were conducted at Thermo Fisher Scientific's Custom Services facility (Madison, WI). A single lot of human HepaRG cells (Thermo Fisher Scientific, Frederick, MD) was used for the cell culture experiments. 96-well format collagen type I coated plates of human HepaRG cells were prepared using established methods. Briefly, cryopreserved HepaRG cells were thawed, plated at a density of approximately 100,000 cells/well in HepaRG Thaw, Plate, and General Purpose media (HPRG770, Thermo Fisher Scientific), and incubated for 48 hours. 0.5% DMSO was selected as vehicle control to balance the requisite need of DMSO in HepaRG cultures to maintain differentiation (for example, baseline metabolism, proportions of hepatocytes vs. cholangiocytes), while enabling further hepatic receptor pathway activation (for example, PXR and CAR) in response to chemical exposure. 48 hours after plating, the culture medium was replaced with HepaRG Serum-Free Incudtion Media. Cells were exposed to each test chemical in duplicate and maintained in CO2 incubators for another 48 hours. Chemical plates were thawed to room temperature and 200x concentrations of treatment groups were prepared. 8-point conentration-reponse curves were made with the highest exposure at 100 uM, followed by half-log dilutions, all in 0.5% DMSO. Each test plate contained variouse controls, induction positive controls (1mM phenobarbital), cytotoxicity positive controls ([…] aflatoxin B1), vehicle controls (0.5% DMSO), and total lysis controls (0.5% DMSO). Cell morphology images were taken using an Essen IncuCyte FLR automated microscope, with six 96-well plates imaged in about 24 minutes. Images were captured and exported and JPEG files. Spent culture media was transfered to black-well plates for the LDH assay, and remaining media was sorted at -80 C for later use. Cells were treated with RLT buffer and frozen until shipped for gene expression analysis. Total RNA was isolated from the cell suspension in 75 uL of Buffer RLT (Qiagen, Germantown, MD 20874) by Quintiles/Expression Analysis (Durham, NC) using a custom isolation procedure. Total RNA from each plate well was transferred to a preamplification plate. Fluidigm's 96.96 Dynamic ArrayTM (Fluidigm, Amsterdam, the Netherlands) technology was used for gene expression analyses by quantitative reverse transcription polymerase chain reaction (qRT-PCR, performed by Quintiles/Expression Analysis, Durham, NC)89. Standard TaqManTM Assays (Applied Biosystems/ThermoFisher Scientific, Foster City, CA) were used to assess the expression of 93 genes selected based on their selectivity and sensitivity to important hepatic receptors known to be modulated by environmental chemicals; importance in human hepatocyte functionality; and hepatotoxicity. […]

outcome, inactive:
Cc1ccc(C(C)(C)C)c(O)c1
CC(C)(O)c1ccc(CNC(=O)c2cccnc2Oc2ccc(F)cc2)cc1
OCC(CO)n1cnc(-c2ccc(F)cc2)c1-c1ccnc(Oc2ccccc2)n1
CC(C)COC(=O)CCCCC(=O)OCC(C)C
CN(C)CCCN(C)CCCN(C)C
C#CC(O)C(CC)CCCC (stereo not given)
C=CCc1ccc(OC)c(OC)c1
O=C(O)CC(O)(CC(=O)O)C(=O)O
O=[Si]=O
CCOCCOCCO
CC(=O)S[C@H](C(=O)N[C@H]1Cc2ccccc2[C@H]2CCC[C@@H](C(=O)O)N2C1=O)C(C)C
CCCC(=O)O
COC(=O)CCCC(=O)OC
NC1CCCCC1
CC(=O)OCC(COC(C)=O)OC(C)=O
CC(=O)[C@@]1(O)CC[C@H]2[C@@H]3CCC4=CC(=O)CC[C@]4(C)[C@H]3CC[C@@]21C
CCCCCCC(CCCCCCCCCCC(=O)OCC(COC(C)=O)OC(C)=O)OC(C)=O (stereo not given)
C/C=C/C=C/C(=O)O
CC1=C(C)S(=O)(=O)CCS1(=O)=O
CC(N)=O
CCCCC(CC)CO (stereo not given)
O=C(O)CN(CC(=O)O)CC(=O)O
S=c1[nH]c2ccccc2s1
C/C=C/c1ccc(OC)cc1
c1ccc2occc2c1
CC(COCC(C)OC(=O)c1ccccc1)OC(=O)c1ccccc1 (stereo not given)
O=C1OC(c2ccc(O)cc2)(c2ccc(O)cc2)c2ccccc21
Cn1cnc2c1c(=O)[nH]c(=O)n2C
C=CCCCCCCCCCCCC
CCCCCCC(C=O)=Cc1ccccc1
Oc1ccc(O)cc1
Cc1cn([C@H]2C=C[C@@H](CO)O2)c(=O)[nH]c1=O

AC50, active:
O=C1NC(=O)C(c2ccccc2)(c2ccccc2)N1 50 µM
Nc1nc(Cl)nc2c1ncn2[C@H]1C[C@H](O)[C@@H](CO)O1 2.81 µM
O=C(N[C@@H](c1ccccc1)[C@@H]1CCCCN1)c1cccc(C(F)(F)F)c1Cl 78.9 µM
Cc1ccc(-c2cc(C(F)(F)F)nn2-c2ccc(S(N)(=O)=O)cc2)cc1 83.6 µM
CN(C)CCCN1c2ccccc2Sc2ccc(Cl)cc21 82.7 µM
COc1ccc(C(=O)Nc2nc3ccccc3c(NCc3ccccc3)c2C#N)cc1 21.2 µM
Nc1nc(=S)c2[nH]cnc2[nH]1 11.4 µM
COc1ccc(OC(F)(F)F)cc1CN[C@H]1CCCN[C@H]1c1ccccc1 81.2 µM
